# Measurements: PubChem BioAssay (Tox21)
# Several values for one entry are separate records, joined by “and”; a condition that tells them apart may be missing. Equal entries are not always repeated. Records with an inconclusive call do not appear. A call without a number means that no potency is given here. Where a structure was tested more than once in an assay, its records may differ in their call. Activity calls are given as the source filed them. Calls come from the whole dose curve; as a rule, active = well fitted activation curve with a large enough effect in the repeat runs; inconclusive = weak or mixed curves; inactive = no such curve, though single readings can be large or run the other way.
# Biological target: Nuclear receptor subfamily 1 group I member 2 (Homo sapiens) (UniProt O75469)
# Assay: Human pregnane X receptor (PXR) small molecule agonists, qHTS assay (AID 1346982); note: nearly all actives have a fitted effect of over 35% in size
# Settings: PXR-Luc HepG2, CYP3A4 luciferase reporter, 24 h; series mostly up to 92.4 µM; activation: at the top concentration
# Text: National Center for Advancing Translational Sciences [NCATS]
# NIH Chemical Genomics Center [NCGC]
# U.S. Environmental Protection Agency [EPA]
# National Institutes of Environmental Health Sciences [NIEHS]
# National Toxicology Program [NTP]
# The human pregnane X receptor (hPXR) regulates the expression of several drug metabolizing enzymes and induction of these proteins is a major mechanism for developing drug resistance in cancer. One such key enzyme catalyzing the drug metabolism is cytochrome P450 3A4 (CYP3A4). Changes in CYP3A4 expression affect drug metabolism, thereby reducing the therapeutic efficacy and altering toxicological response to a drug and which finally causes adverse drug interaction. To screen Tox21 libraries for compounds that activate hPXR-mediated CYP3A4 gene expression, PXR-Luc HepG2 cells were used.
# PXR-Luc HepG2 cells were dispensed at 2,000 per well in 5uL of assay medium containing 5% charcoal-stripped FBS into white solid bottom 1536-well plates (Corning Life Sciences, Corning, NY) using a Multidrop Combi (Thermo Scientific, Waltham, MA) dispenser. The assay plates were incubated at 37 C and 5% CO2 for 5hr, and then 23nL of compounds dissolved in DMSO and positive control were transferred using a Pintool station (Wako, San Diego, CA). The assay plates were incubated at 37C and 5% CO2 for 24hr. For luciferase read, 4uL of ONE-Glo reagent (Promega Corporation, Madison, WI) was added to each well of the assay plates using Flying Reagent Dispenser (FRD, Aurora Discovery, San Diego, CA) and incubated the assay plates at room temperature for 30min. The luminescence signal was quantified using a ViewLux plate reader (Perkin Elmer, Shelton, CT).
# Potency is the fitted concentration of half-maximal effect.
# Chain of Nuclear receptor subfamily 1 group I member 2 (Homo sapiens) (O75469 whole entry, looked up): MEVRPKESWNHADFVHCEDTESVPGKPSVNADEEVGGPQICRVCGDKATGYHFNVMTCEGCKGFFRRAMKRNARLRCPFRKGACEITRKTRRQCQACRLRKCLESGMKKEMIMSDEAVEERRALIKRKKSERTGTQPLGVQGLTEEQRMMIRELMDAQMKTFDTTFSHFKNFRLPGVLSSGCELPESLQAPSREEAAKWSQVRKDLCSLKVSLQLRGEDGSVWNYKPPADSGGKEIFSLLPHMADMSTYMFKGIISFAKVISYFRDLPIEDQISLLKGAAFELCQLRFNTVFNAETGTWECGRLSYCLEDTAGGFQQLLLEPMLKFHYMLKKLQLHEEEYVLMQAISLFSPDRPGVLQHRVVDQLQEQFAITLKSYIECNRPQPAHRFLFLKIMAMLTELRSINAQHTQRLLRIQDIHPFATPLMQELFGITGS
SMILES,Potency,activation
CCOC(=O)CC(=O)OCC,inactive,
C[Si](C)(C)N[Si](C)(C)C,60.6 µM (active) and inactive,
Cc1ccc(Cl)cc1,inactive,
CC(CN1c2ccccc2Sc2ccccc21)N(C)C (stereo not given),19.3 µM (active) and inactive,
O=C1O[C@H]([C@H](O)CO)C(O)=C1O,inactive,
COC(=O)CCCCC(=O)OC,inactive,
NC(=O)c1ncn([C@@H]2O[C@H](CO)[C@@H](O)[C@H]2O)n1,9.1 µM (active) and inactive,
CCn1cc(C(=O)O)c(=O)c2cc3c(cc21)OCO3,inactive,
CCCCCCC(=O)O,inactive,
CC/C=C(\C(=O)N[C@@H]1C(=O)N2C(C(=O)OCOC(=O)C(C)(C)C)=C(COC(N)=O)CS[C@H]12)c1csc(N)n1,inactive,
O=C(Cl)c1ccc(C(=O)Cl)cc1,inactive,
COc1ccccc1[N+](=O)[O-],inactive,
COc1c2ccoc2cc2oc(=O)ccc12,55.7 µM (active) and 21.7 µM (active),
O=C(c1ccccc1)c1ccc(O)c(O)c1O,54.9 µM (active),
CCCCCCCCCCCC(=O)N(C)CC(=O)O,59.2 µM (active),-3.89% [at 8.39 µM] (inactive)
Nc1nc(N)c2nc(-c3ccccc3)c(N)nc2n1,49.1 µM (active) and 61.1 µM (active) and 26.6 µM (active),
CC(C)(CO)CO,inactive,
CC(=O)c1nccs1,inactive,
CC(=O)OC[C@H]1O[C@@](COC(C)=O)(O[C@H]2O[C@H](COC(C)=O)[C@@H](OC(C)=O)[C@H](OC(C)=O)[C@H]2OC(C)=O)[C@@H](OC(C)=O)[C@@H]1OC(C)=O,inactive,
OB(O)O,inactive,

SMILES,Potency,activation
COC(=O)OC,inactive,
COc1cc(NC(=O)CC(C)=O)c(OC)cc1Cl,68.9 µM (active) and 24.3 µM (active),
Cc1ccncc1,inactive,
NC(=O)NC(N)=O,inactive,
C=CC(C)(C)C,inactive,
Cc1ccccc1Cl,inactive,
O=c1c(O)c(-c2ccc(O)c(O)c2)oc2cc(O)cc(O)c12,48.6 µM (active) and 69.1 µM (active),
OC[C@H]1O[C@@H](Oc2ccc(O)cc2)[C@H](O)[C@@H](O)[C@@H]1O,inactive,
CCCCCNCCCCC,,7.5% (inactive)
Cc1cc(C)c(O)c(C)c1,30.6 µM (active) and inactive,
CC(=O)Nc1ccc(CC(=O)O)cc1,inactive,
O=C(O)Cc1c[nH]c2ccccc12,inactive,
C=C(C)CC(C)(C)C,inactive,
COc1ccc([C@@H]2CC(=O)c3c(O)cc(O[C@@H]4O[C@H](CO[C@@H]5O[C@@H](C)[C@H](O)[C@@H](O)[C@H]5O)[C@@H](O)[C@H](O)[C@H]4O)cc3O2)cc1OC,,21.3% (inactive)
Nc1cccc(C(F)(F)F)c1,inactive,
CN1CCCC1=O,63.2 µM (active) and inactive,
CCCCCC(C)=O,,3% (inactive)
Cc1cccc(C)c1[N+](=O)[O-],,10.7% (inactive)
CC(=O)OCc1ccc2c(c1)OCO2,inactive,
